Among all 2,100 compounds or so, about 760 (36%) were called active. The list is a sample of the results. A number with no mark means an inactive call.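 How the source made its calls: active means thallium-flux fluorescence traces judged by eye to show enhanced or reduced glutamate response, manual score 1 or -1, so both directions (some results past the limit were not filed as active); inactive means the rest, including fluorescent or raised-baseline compounds.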
Experiment: non-GIRK thallium flux modulation in mGlu8 cells, confirmation, counter-screen for GIRK activator project, cell-based, HEK-293 rmGlu8, no GIRK (AID 623868);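 further: extra codes mark interference with 3 for fluorescent and 4 for baseline rise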
Conditions: thallium flux fluorescence, at 10 µM, actives lie on both sides, codes: 1 enhancer, -1 blocker, 0 none, thallium stimulus containing EC20 glutamate

SMILES | manual score
CCOC(=O)C1=C(C)NC2=C(C(=O)C(C(=O)OCC)C(c3ccccc3OC)C2)C1c1ccccn1 (configuration not stated) | 0
COC(=O)C(NC(=O)COc1ccccc1)(Nc1nc2c(s1)CCCC2)C(F)(F)F (configuration not stated) | 0
NS(=O)(=O)c1ccc(CCNC2CC(=O)N(Cc3ccccc3)C2=O)cc1 (configuration not stated) | 0
CCCOC(=O)c1ccc(-c2c(C)noc2-c2ccc(OC)cc2O)o1 | -1 (active)
Fc1cccc2sc(Nc3nc4ccccc4s3)nc12 | 0
COc1cccc2c1OC[C@@H](CO)[C@H]2N(C)C(=O)Nc1ccccc1 | 0
Cc1ccc(-c2csc3nc[nH]c(=S)c23)cc1C | 1 (active)
CN(C)S(=O)(=O)c1cccc(NC(=O)Cc2ccc(Cl)cc2)c1 | 0
CC(C)n1c(=S)[nH]c2ccccc2c1=O | 1 (active)
CCOC(=S)NC(=O)c1sc2ccccc2c1Cl | 1 (active)
CN(c1ccc(OCC(=O)OCC(=O)Nc2ccccc2F)cc1)S(=O)(=O)c1cccs1 | 0
COC(=O)[C@H](Cc1ccccc1)NC(=O)NCCC1=CCCCC1 | 0
SC(COCc1ccccc1)CN1CCN(Cc2ccc3c(c2)OCO3)CC1 (configuration not stated) | 0
CCCCN(CCCC)S(=O)(=O)c1ccc(NC(=O)c2ccc([N+](=O)[O-])cc2Cl)cc1 | 0
COc1ccc(CN2CCNC(=O)C2CC(=O)O)cc1OC (configuration not stated) | 0
Cc1cc2[nH]c(=O)c3ccccc3n2n1 | 0
CC(C)(C)c1nn(-c2ccccc2)c2[nH]c(=O)c(CNCc3ccc4c(c3)OCO4)cc12 | -1 (active)
COC(=O)C1=NN(C(=O)c2ccc(C)cc2)C(O)(c2ccc(Cl)cc2)C1 (configuration not stated) | 1 (active)
C=C(C)C1CC=C(C)/C(=N/NC(=S)Nc2ccccc2)C1 (configuration not stated) | 0
Cc1ccc(NC(=S)NCc2ccccc2)cc1[N+](=O)[O-] | 0
CCC(=O)Nc1ccc2c(c1)ncn2-c1ccc(OC)cc1 | 0
O=C(/C=C/c1ccccc1)C1C(=O)c2ccccc2C1=O | 1 (active)
Cc1cc(C(=O)OCC(=O)Nc2ccc(F)cc2)c(C)o1 | 0
Cn1sc(NC(=O)c2cccc(Cl)c2)nc1=O | -1 (active)
FC(F)(F)c1cccc(NC(=S)NC2CCCC2)c1 | 0
O=C(CC(=O)c1ccccc1O)c1ccc(F)cc1 | 1 (active)

SMILES | manual score
Cc1ccccc1-n1c(SCc2ccccn2)nc2n[nH]c(C)c2c1=N | 0
FC(F)(F)c1cnc(NNC(=S)Nc2ccccc2Cl)c(Cl)c1 | 1 (active)
CCCSc1nnc(Nc2ccccc2C)s1 | 0
COc1cc(C(=S)N2CCCC2)cc(OC)c1OS(=O)(=O)c1ccc(NC(C)=O)cc1 | -1 (active)
O=C(O/N=C\c1ccc(N2CCCCC2)c([N+](=O)[O-])c1)c1c(F)cccc1F | 0
Cc1cc(NC(=O)c2c(F)cccc2Cl)n(-c2nc3ccccc3[nH]2)n1 | 0
CN(C)CCNC(=O)c1ccc2c(c1)N(Cc1ccc(F)cc1)CCS2 | 0
Fc1ccccc1/C=N/NC(=S)Nc1ccc(Cl)cc1Cl | 0
COc1ccc2nc(N=Nc3ccc(O)c4ccccc34)sc2c1 | 0
COC(=O)c1cc(NC(=O)c2ccoc2C)cc(C(=O)OC)c1 | 0
COc1ccc(NC(=O)C(=O)NNC(=O)c2cccs2)c(OC)c1 | 1 (active)
CC1CC(C)CN(Cc2nc(N)nc(Nc3ccc4ccccc4c3)n2)C1 (configuration not stated) | 0
COc1ccc(/C=N\NC(=S)SCN2C(=O)C3CCC(C)(C2=O)C3(C)C)cc1 (configuration not stated) | 1 (active)
CN1CCN(c2ccccc2NS(=O)(=O)c2ccc3c(c2)CCN3C(=O)C2CCC2)CC1 | 0
O=C(Nc1ccccc1)Nc1nccs1 | -0.5
Cc1cc(NC(=O)c2ccccc2Oc2ccccc2)no1 | -1 (active)
O=C(CSCc1ccccc1)N=Nc1c(O)[nH]c2ccccc12 | 1 (active)
C=CCn1c(=S)[nH]c2ccc(Br)cc2c1=O | 1 (active)
Cc1[nH]c2ccccc2c1CN1CCc2ccccc2C1 | 0
Cc1ccc(NC(=O)COC(=O)CCC(=O)c2ccc(Cl)cc2)cc1S(=O)(=O)N(C)C | 0
CNC(=S)N1CCN(c2ccc(OC)cc2)CC1 | 0
COc1cc(OC)c(NC(=O)CCNC(=O)Cn2cnc3ccccc3c2=O)cc1Cl | 0
CCCCn1c(NC(=S)Nc2ccccc2)nc2ccccc21 | 1 (active)
O=C(c1oc(=O)c2ccccc2c1-c1ccccc1)N1CCN(C2CCCCC2)CC1 | 0
CC(Oc1ccc(Cl)cc1Cl)C(=O)NC(=S)N1CCc2ccccc21 (configuration not stated) | 1 (active)
COc1ccc2nc(NC(=S)N(C)C)sc2c1 | 1 (active)

— PubChem BioAssay AID623868 (Vanderbilt High Throughput Screening Facility, 2012)
